Hits are enriched below; roughly 1.2% of the tested compounds scored in any of these assays.
MLL AF4-AF9 inh = inhibitors of human MLL-AF4/AF9 interaction; AlphaScreen, biotin-AF4 peptide binding to FLAG-AF9; inhibition, % at 10 µM; hit rate 0.47% among 350,000;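 active = every replicate reaching a set inhibition limit, whatever the replicate mean, cut at about 25% in these data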;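 note: 0% = plate neutral control median and 100% = total signal loss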
Casp6 inh = inhibitors of human caspase-6. purified caspase-6, Z-VEID-R110 cleavage fluorescence. inhibition, % at 12.5 µM. hit rate 0.53% among 350,000. AID 686996;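 active = mean inhibition across replicates at least about 35%, with every replicate also reaching that limit, limit read from the data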;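 note: 0% = median of neutral control wells and 100% = no fluorescence left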
RAD52 inh = blocks human RAD52 DNA annealing; inhibition, % at 18.7 µM; hit rate 0.46% among 360,000; recombinant RAD52 DNA annealing, FRET fluorescence; P43351;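 active = every replicate showing at least 50% inhibition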
RAD54 branch = inhibitors of human RAD54 branch migration. inhibition, % at 10.4 µM. hit rate 0.14% among 360,000. RAD54 Holliday junction branch migration, FAM/BHQ fluorescence;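 active = mean normalized replicate activity at least 40 and at least half of replicates scoring 40 or more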;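 note: 0% = median of neutral control wells and 100% = median of positive control wells; inhibitors cause a drop in the FAM fluorescence signal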
Target sequence (Q92698 whole entry, looked up): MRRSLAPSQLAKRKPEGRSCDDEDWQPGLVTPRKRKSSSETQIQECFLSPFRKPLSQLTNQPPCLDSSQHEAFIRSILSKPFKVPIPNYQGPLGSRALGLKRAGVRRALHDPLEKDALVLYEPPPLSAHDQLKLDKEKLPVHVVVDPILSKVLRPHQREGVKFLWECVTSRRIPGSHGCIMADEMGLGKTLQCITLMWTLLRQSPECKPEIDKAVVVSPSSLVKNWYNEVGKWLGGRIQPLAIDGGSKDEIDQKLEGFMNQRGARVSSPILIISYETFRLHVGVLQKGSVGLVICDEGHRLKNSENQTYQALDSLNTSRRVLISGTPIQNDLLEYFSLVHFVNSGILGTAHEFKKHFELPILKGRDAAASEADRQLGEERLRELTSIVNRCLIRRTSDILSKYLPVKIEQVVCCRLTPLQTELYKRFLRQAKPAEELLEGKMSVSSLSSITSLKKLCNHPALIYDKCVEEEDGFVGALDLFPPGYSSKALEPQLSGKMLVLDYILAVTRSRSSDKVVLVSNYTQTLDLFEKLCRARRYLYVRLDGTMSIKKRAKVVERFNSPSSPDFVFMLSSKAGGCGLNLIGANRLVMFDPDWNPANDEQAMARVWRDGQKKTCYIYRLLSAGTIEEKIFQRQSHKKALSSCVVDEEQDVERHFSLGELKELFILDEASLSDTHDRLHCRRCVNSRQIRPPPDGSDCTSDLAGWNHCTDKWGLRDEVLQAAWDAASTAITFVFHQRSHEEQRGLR
N-glyco inh = N-linked glycosylation inhibition. hit rate 0.23% among 360,000. D54 ERlucT glycosylation luciferase reporter, 24 h; percent of 100 nM tunicamycin response. AID 588692. reporter increase, % at 12.5 µM;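 active = mean luciferase reporter signal, scaled so untreated is 0 and the glycosylation-blocking control 100, at or above a set limit in every replicate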;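 note: luciferase carries N-glycosylation sites so blocking glycosylation raises the light; 0% = median of neutral control wells and 100% = median of 100 nM tunicamycin wells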
* marks the source's active call; other numbers are inactive results; ! = a repeat was not active.

How did Cn1ccc2c(N3c4ccccc4CCc4ccccc43)cc3c(c21)C1CCC3C1 (centres undefined) do in these assays?
MLL AF4-AF9 inh: 5.1; Casp6 inh: 8.9; RAD52 inh: -16.0; RAD54 branch: 6.3; N-glyco inh: 9.8

How did O=C(Cc1ccccn1)NCC[C@@H]1CC[C@@H](NC(=O)c2ccccc2F)[C@H](CO)O1 do in these assays?
MLL AF4-AF9 inh: -2.4; Casp6 inh: 35.1*; RAD52 inh: -26.4; RAD54 branch: -2.6

Results for CCCC1=Nc2cc(C(=O)NCCCN3CCN(C)CC3)ccc2Sc2ccccc21 ?
MLL AF4-AF9 inh: 16.9; Casp6 inh: -112.6; RAD52 inh: 47.2; RAD54 branch: 1.7; N-glyco inh: -1.5

What do the screens show for `COc1cccc(-c2ccc3c(c2)[C@@H]2[C@@H](CCN2C(=O)C2CCCC2)[C@H](CO)N3)c1`?
MLL AF4-AF9 inh: 32.2*; Casp6 inh: -1.3; RAD52 inh: 4.2

How did O=C(C[C@H]1CC[C@@H]2[C@H](COC[C@@H](O)CN2S(=O)(=O)c2cccc(Cl)c2)O1)NC1CCCC1 do in these assays?
MLL AF4-AF9 inh: 26.2*; Casp6 inh: -1.6; RAD52 inh: 40.4; RAD54 branch: -10.0

How did CCNC(=O)C[C@@H]1C=C[C@@H](NC(=O)C2CCC2)[C@@H](CO)O1 do in these assays?
MLL AF4-AF9 inh: -2.1; Casp6 inh: -1.9; RAD52 inh: 1.2; RAD54 branch: 6.1

How did COc1ccc(S(=O)(=O)N(C)C[C@@H]2Oc3ncc(C#CC4(O)CCCC4)cc3C(=O)N([C@@H](C)CO)C[C@@H]2C)cc1 do in these assays?
MLL AF4-AF9 inh: -3.1; Casp6 inh: -0.9; RAD52 inh: 1.2; RAD54 branch: -13.5

How did C[C@H]1CN([C@@H](C)CO)C(=O)c2c(c3ccccc3n2C)-c2ccccc2CO[C@H]1CN(C)Cc1ccc(-c2ccccc2)cc1 do in these assays?
MLL AF4-AF9 inh: 2.1; Casp6 inh: -3.0; RAD52 inh: 2.0

Results for COc1ccccc1NC(=O)C(=N\O)/C(C)=N/O ?
MLL AF4-AF9 inh: 5.3; Casp6 inh: 39.2*; RAD52 inh: 3.7; N-glyco inh: 0.3

What do the screens show for `N#Cc1nc(COc2ccccc2)oc1N1CCCCCC1`?
MLL AF4-AF9 inh: 26.9*; Casp6 inh: 1.4; RAD52 inh: -4.8; RAD54 branch: 6.0; N-glyco inh: -1.4

What do the screens show for `O=C(CCCN1C(=O)/C(=C\c2ccco2)SC1=S)Nc1ccc2ccccc2c1`?
MLL AF4-AF9 inh: 1.6; Casp6 inh: 8.2; RAD52 inh: -130.3; N-glyco inh: -11.2

What do the screens show for `C[C@@H]1CN([C@H](C)CO)C(=O)c2cc(C3=CCCC3)cnc2O[C@H]1CN(C)Cc1cccnc1`?
MLL AF4-AF9 inh: -3.6; Casp6 inh: 10.1; RAD52 inh: 7.6; RAD54 branch: -1.8

What do the screens show for `Cc1nn(-c2ccccc2)c(Cl)c1/C=N/Nc1nc2ccccc2[nH]1`?
MLL AF4-AF9 inh: -2.3; Casp6 inh: -6.9; RAD52 inh: -9.7; N-glyco inh: 65.8*

Results for Cc1ccc(S(=O)(=O)N(C)C[C@@H]2Oc3cc(C#Cc4ccccc4)ccc3S(=O)(=O)N([C@H](C)CO)C[C@@H]2C)cc1 ?
MLL AF4-AF9 inh: -2.7; Casp6 inh: 0.9; RAD52 inh: -7.8; RAD54 branch: -6.3

Results for O=C(C[C@H]1C=C[C@@H](NC(=O)c2cccc(F)c2)[C@H](CO)O1)NCCN1CCCC1 ?
MLL AF4-AF9 inh: -0.5; Casp6 inh: -1.8; RAD52 inh: -5.8; RAD54 branch: -11.0

What do the screens show for `Oc1ccc(NCc2cccc(OCc3ccc(F)cc3)c2)cc1`?
MLL AF4-AF9 inh: 10.0; Casp6 inh: 37.6*; RAD52 inh: -1.3; N-glyco inh: 14.4

How did CC(C)(C)c1ccc(OCc2ccc(C(=O)Nc3cccnc3)o2)cc1 do in these assays?
MLL AF4-AF9 inh: 3.4; Casp6 inh: 3.3; RAD52 inh: -16.7; RAD54 branch: -8.1; N-glyco inh: 28.6*

What do the screens show for `Cc1ccccc1-c1ccc(C2[C@@H]3CN(S(=O)(=O)c4ccccc4C)C[C@H]2N3)cc1` (some centres undefined)?
MLL AF4-AF9 inh: -4.8; Casp6 inh: 1.6; RAD52 inh: 72.1*!

Results for CCCNC(=O)N1CC2(C1)CN(Cc1cccc(F)c1)[C@H](CO)c1[nH]c3cc(OC)ccc3c12 ?
MLL AF4-AF9 inh: 10.9

What do the screens show for `COc1ccc(Cl)cc1NC(=O)CN(C)CC(=O)Nc1cc(OC)c(OC)c(OC)c1`?
MLL AF4-AF9 inh: -3.8; Casp6 inh: -1.2; RAD52 inh: -20.0; RAD54 branch: -4.0; N-glyco inh: 32.5*

Results for CN(Cc1ccco1)C(=O)CSc1nn2c(=O)c(C(C)(C)C)nnc2s1 ?
MLL AF4-AF9 inh: -1.8; Casp6 inh: 43.2*; RAD52 inh: -21.5; RAD54 branch: -12.4; N-glyco inh: 3.4

Results for C[C@@H]1CN([C@@H](C)CO)C(=O)c2cc(NC(=O)Cn3cnnn3)ccc2O[C@H]1CN(C)Cc1ccccc1 ?
MLL AF4-AF9 inh: -3.1; Casp6 inh: -3.6; RAD52 inh: -4.9; RAD54 branch: 0.1

Results for CN(C)CCCN1C(=O)c2cccc3c(Br)ccc(c23)C1=O ?
MLL AF4-AF9 inh: 2.7; Casp6 inh: -2.3; RAD52 inh: -3.9; N-glyco inh: 40.0*

What do the screens show for `Cn1c(N=Nc2ccccc2)nc2ccccc21`?
MLL AF4-AF9 inh: 8.7; Casp6 inh: 39.1*; RAD52 inh: -21.3; RAD54 branch: -5.3; N-glyco inh: -9.6

Results for C[C@H]1CCCCO[C@@H](CN(C)C(=O)CCCN(C)C)[C@@H](C)CN([C@@H](C)CO)C(=O)c2cc(NC(=O)Nc3ccc(F)cc3)ccc2O1 ?
MLL AF4-AF9 inh: 9.2; Casp6 inh: 0.5; RAD52 inh: 52.4*; RAD54 branch: 10.9

What do the screens show for `COc1ccc(NC(=O)N2C[C@@H]3N[C@H](C2)C3c2ccc(-c3cccc(OC)c3)cc2)cc1` (some centres undefined)?
MLL AF4-AF9 inh: 5.0; Casp6 inh: 0.3; RAD52 inh: 54.2*!

How did C#CCOCCOCCOCCNc1nc(N2CCN(C(=O)[C@H]([C@@H](C)CC)n3cc(CCC(=O)O)nn3)CC2)nc(N2CCN(C(=O)[C@H](CCCCN)n3cc(CCCC)nn3)CC2)n1 do in these assays?
MLL AF4-AF9 inh: -3.7; Casp6 inh: -4.3; RAD52 inh: 12.3; RAD54 branch: -8.0; N-glyco inh: -0.3

What do the screens show for `Cc1ccc(S(=O)(=O)N[C@@H]2CC[C@@H](CCNC(=O)Nc3ccc(Cl)cc3)O[C@H]2CO)cc1`?
MLL AF4-AF9 inh: 14.4; Casp6 inh: -0.3; RAD52 inh: 21.0; RAD54 branch: 7.5

Results for COc1cccc(-c2ccc([C@@H]3[C@H](CO)N4CCCCN(S(=O)(=O)c5cn(C)cn5)C[C@@H]34)cc2)c1 ?
MLL AF4-AF9 inh: -0.3; Casp6 inh: 0.2; RAD52 inh: 2.2; RAD54 branch: -7.0

Results for COc1ccc(-c2ccc(C3[C@@H]4CN(Cc5cc(OC)cc(OC)c5)C[C@H]3N4)cc2)cc1 (some centres undefined) ?
MLL AF4-AF9 inh: 11.8; Casp6 inh: 1.0; RAD52 inh: 66.4*
